According to PubChem BioAssay:
For some of these results: Potency and affinity values are given separately. Calls of active or inactive are those of the source. Unless noted, no rule for the calls is given here.

How the values were obtained:
[1] = antimalarial activity against Dd2 strain (AID 2302;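 active = growth inhibition above 50% at the single 2 µM test dose, taken to imply half-maximal potency below 2 µM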;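 also: 0% = DMSO untreated growth and 100% = chloroquine plus artemisinin killed control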); conditions: P. falciparum Dd2 in RBCs, LDH growth readout, 72 h; at 2 µM; hits give high values
[2] = human hepatoma cell viability loss – ATP luminescence, cytotoxicity control for P. falciparum antimalarial project, primary screen (AID 2303;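 active = inhibition above 50%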;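 also: 0% = DMSO wells and 100% = digitonin-killed cells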); conditions: HepG2 viability, 24-48 h, at 10 µM, hits give high values
[3] = target: L-lactate dehydrogenase (Plasmodium falciparum (isolate CDC / Honduras)) (UniProt Q27743); assay: PfLDH activity inhibition – cell lysate, 3D7 strain, counter-screen for P. falciparum growth inhibition project (AID 2304);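 also: 0% = vehicle and 100% = reference inhibitor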; conditions: P. falciparum 3D7 crude extract, LDH APAD/NBT absorbance; at 2 µM; hits give high values
Sequence of L-lactate dehydrogenase (Plasmodium falciparum (isolate CDC / Honduras)) (Q27743 whole entry, looked up): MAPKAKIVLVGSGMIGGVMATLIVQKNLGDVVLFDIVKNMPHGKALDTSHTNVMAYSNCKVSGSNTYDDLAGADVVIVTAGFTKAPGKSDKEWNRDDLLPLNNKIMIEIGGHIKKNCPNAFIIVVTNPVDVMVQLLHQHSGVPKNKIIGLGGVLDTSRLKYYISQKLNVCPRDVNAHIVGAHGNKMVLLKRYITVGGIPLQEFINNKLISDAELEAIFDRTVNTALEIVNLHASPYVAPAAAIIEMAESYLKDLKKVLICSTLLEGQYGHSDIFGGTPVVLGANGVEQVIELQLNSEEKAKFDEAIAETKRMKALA

[4] = inhibition of 3D7 malaria parasite growth – strain 3D7 (AID 2306);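 also: 0% = DMSO wells and 100% = chloroquine plus artemisinin control wells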; conditions: P. falciparum 3D7 erythrocytic growth, LDH absorbance, 72 h; at 2 µM; hits give high values
[5] = target: Calcium-dependent protein kinase 1 (Plasmodium falciparum (isolate 3D7)) (UniProt P62344); assay: PfCDPK1 kinase inhibitors, biochemical, TCAMS library (AID 1159585; cut-off not given, nearly all actives have IC50 up to about 0.98 µM;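 also: inhibitors leave more ATP so luminescence rises with inhibition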); conditions: recombinant PfCDPK1, Kinase-Glo ATP depletion luminescence
Sequence of Calcium-dependent protein kinase 1 (Plasmodium falciparum (isolate 3D7)) (P62344 whole entry, looked up): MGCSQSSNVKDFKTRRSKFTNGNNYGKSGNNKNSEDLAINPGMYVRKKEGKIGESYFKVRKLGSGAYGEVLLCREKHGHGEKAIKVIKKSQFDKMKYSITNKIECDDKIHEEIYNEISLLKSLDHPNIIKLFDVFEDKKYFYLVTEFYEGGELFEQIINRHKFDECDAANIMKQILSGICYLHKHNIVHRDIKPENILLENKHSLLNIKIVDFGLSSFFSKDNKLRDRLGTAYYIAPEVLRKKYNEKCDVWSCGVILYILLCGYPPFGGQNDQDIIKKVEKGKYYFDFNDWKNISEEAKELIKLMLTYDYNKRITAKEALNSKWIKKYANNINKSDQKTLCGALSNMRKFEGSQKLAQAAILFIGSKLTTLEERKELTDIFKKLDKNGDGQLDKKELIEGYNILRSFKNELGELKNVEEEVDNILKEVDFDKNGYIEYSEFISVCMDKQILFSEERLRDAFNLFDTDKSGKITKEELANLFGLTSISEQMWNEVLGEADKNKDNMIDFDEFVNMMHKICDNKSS

[6] = target: Plasmodium falciparum protein kinase 6 (PK6, PF3D7_1337100) (UniProt Q8IDW1); assay: PfPK6 kinase inhibitors, biochemical, TCAMS library (AID 1159586); conditions: recombinant PfPK6, Kinase-Glo ATP depletion luminescence
Sequence of Plasmodium falciparum protein kinase 6 (PK6, PF3D7_1337100) (Q8IDW1 1-305): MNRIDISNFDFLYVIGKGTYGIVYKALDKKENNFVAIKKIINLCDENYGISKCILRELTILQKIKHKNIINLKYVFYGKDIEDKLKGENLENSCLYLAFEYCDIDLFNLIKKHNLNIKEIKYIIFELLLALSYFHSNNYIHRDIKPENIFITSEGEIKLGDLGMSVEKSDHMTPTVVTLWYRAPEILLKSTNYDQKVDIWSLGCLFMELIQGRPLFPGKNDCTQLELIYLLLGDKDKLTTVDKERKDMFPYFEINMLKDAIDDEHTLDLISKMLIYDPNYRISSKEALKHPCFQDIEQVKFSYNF

[7] = target: Protein kinase 7 (PK7), Plasmodium falciparum 3D7 (PF3D7_0213400) (UniProt Q7YTF7); assay: inhibition of Plasmodium PK7 catalytic activity – biochemical, TCAMS antimalarial set, Kinase-Glo luminescence (AID 1159587); conditions: recombinant PfPK7, Kinase-Glo ATP depletion luminescence
Sequence of Protein kinase 7 (PK7), Plasmodium falciparum 3D7 (PF3D7_0213400) (Q7YTF7 1-343): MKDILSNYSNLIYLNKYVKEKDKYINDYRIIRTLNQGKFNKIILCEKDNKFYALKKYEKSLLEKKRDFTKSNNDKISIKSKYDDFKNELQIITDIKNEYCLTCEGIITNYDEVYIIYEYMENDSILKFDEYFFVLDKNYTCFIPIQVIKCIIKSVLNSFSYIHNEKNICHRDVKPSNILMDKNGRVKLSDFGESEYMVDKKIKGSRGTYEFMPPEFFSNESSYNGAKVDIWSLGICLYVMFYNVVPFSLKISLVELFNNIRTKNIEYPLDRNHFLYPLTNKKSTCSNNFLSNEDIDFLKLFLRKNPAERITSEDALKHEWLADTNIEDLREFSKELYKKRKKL

[8] = target: Calcium-dependent protein kinase 4 (Plasmodium falciparum (isolate 3D7)) (UniProt Q8IBS5); assay: PfCDPK4 kinase inhibitors, biochemical, TCAMS library (AID 1159588; cut-off not given, nearly all actives have IC50 up to about 0.91 µM); conditions: recombinant PfCDPK4, Kinase-Glo ATP depletion luminescence
Sequence of Calcium-dependent protein kinase 4 (Plasmodium falciparum (isolate 3D7)) (Q8IBS5 whole entry, looked up): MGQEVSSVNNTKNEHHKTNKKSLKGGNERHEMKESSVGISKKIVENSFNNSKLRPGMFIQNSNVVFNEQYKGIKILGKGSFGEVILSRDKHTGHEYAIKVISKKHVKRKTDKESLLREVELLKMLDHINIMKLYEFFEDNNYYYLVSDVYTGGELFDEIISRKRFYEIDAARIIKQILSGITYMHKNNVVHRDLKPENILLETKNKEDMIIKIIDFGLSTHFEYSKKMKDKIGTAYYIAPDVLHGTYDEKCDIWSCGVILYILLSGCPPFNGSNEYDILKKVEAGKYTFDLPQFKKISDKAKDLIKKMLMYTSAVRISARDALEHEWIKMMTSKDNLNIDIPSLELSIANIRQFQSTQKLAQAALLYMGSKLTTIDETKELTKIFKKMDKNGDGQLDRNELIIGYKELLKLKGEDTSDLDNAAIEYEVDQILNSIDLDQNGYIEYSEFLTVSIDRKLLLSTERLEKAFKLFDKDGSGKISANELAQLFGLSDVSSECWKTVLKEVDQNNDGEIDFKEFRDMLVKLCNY

CCNc1c2ccc(Cl)cc2nc2ccc(OC)cc12
active: growth inhibition [1] 100% | growth inhibition [4] 99%
inactive: inhibition [2] 16% | inhibition [3] 0% | outcome [5] | outcome [6] | outcome [7] | outcome [8]

CN(C)c1ccc(-c2ccc(C(=O)NC3CCN(Cc4ccc5c(c4)OCCO5)CC3)s2)cc1
inactive: inhibition [2] 36% | inhibition [3] -2% | outcome [5] | outcome [6] | outcome [7] | outcome [8]
active: growth inhibition [1] 73% | growth inhibition [4] 100%

CCCCNCc1ccc(-c2nc(CN(CCCn3ccnc3)C(=O)N[C@@H]3C[C@H]3c3ccccc3)cs2)cc1
active: growth inhibition [4] 100%
inactive: growth inhibition [1] 34% | inhibition [2] 21% | inhibition [3] 3% | outcome [5] | outcome [6] | outcome [7] | outcome [8]

O=C(Nc1ccc(CCNCc2ccccc2)cc1)Nc1ccc(OC(F)(F)F)cc1
active: growth inhibition [4] 102%
inactive: growth inhibition [1] 22% | inhibition [2] -2% | inhibition [3] -2% | outcome [5] | outcome [6] | outcome [7] | outcome [8]

N#Cc1cccc(NC(=O)Nc2cccc(-c3ccc(-c4nc5ccc(C(F)(F)F)cc5[nH]4)cc3)c2)c1
active: growth inhibition [1] 99% | inhibition [2] 54% | growth inhibition [4] 102%
inactive: inhibition [3] -8% | outcome [5] | outcome [6] | outcome [7] | outcome [8]

Cc1cccc(CNc2nccc3[nH]c4ccccc4c23)c1
inactive: inhibition [2] 14% | inhibition [3] 0% | outcome [5] | outcome [6] | outcome [7] | outcome [8]
active: growth inhibition [1] 51% | growth inhibition [4] 92%

NC(=NCCCc1ccccc1)c1cccc(C(N)=NCCCc2ccccc2)n1
active: growth inhibition [4] 98%
inactive: growth inhibition [1] -1% | inhibition [2] 44% | inhibition [3] -6% | outcome [5] | outcome [6] | outcome [7] | outcome [8]

CCOc1cccc(C(=O)Nc2cccc(CN3CCCN(Cc4cccc(O)c4)CC3)c2)c1
active: growth inhibition [4] 85%
inactive: growth inhibition [1] 18% | inhibition [2] 17% | inhibition [3] -3% | outcome [5] | outcome [6] | outcome [7] | outcome [8]

Cc1ccc(S(C)(=O)=O)cc1/C=C/C(=O)O
active: growth inhibition [4] 96%
inactive: growth inhibition [1] 1% | inhibition [2] -7% | inhibition [3] 4% | outcome [5] | outcome [6] | outcome [7] | outcome [8]

CCCCCn1c(Sc2ccc(C#N)c([N+](=O)[O-])c2)nnc1-c1ccccc1
inactive: growth inhibition [1] 15% | inhibition [2] 22% | inhibition [3] -2% | outcome [5] | outcome [6] | outcome [7] | outcome [8]
active: growth inhibition [4] 93%

NC(=O)c1cccc(C(=O)Nc2cccc(-c3csc(-c4nc5ccccc5[nH]4)c3)c2)c1
inactive: inhibition [2] 16% | inhibition [3] 0% | outcome [5] | outcome [6] | outcome [7] | outcome [8]
active: growth inhibition [1] 92% | growth inhibition [4] 101%

N=c1c2c(n(Cc3cccc(Cl)c3)c3c1CCC3)CCCC2
active: growth inhibition [1] 86% | growth inhibition [4] 97%
inactive: inhibition [2] -5% | inhibition [3] -1% | outcome [5] | outcome [6] | outcome [7] | outcome [8]

CCCOc1cccc(C(=O)N[C@@H](Cc2ccccc2)[C@H](O)CNCc2ccccc2OC)c1
active: growth inhibition [1] 61% | growth inhibition [4] 95%
inactive: inhibition [2] 11% | inhibition [3] 0% | outcome [5] | outcome [6] | outcome [7] | outcome [8]

CCOC(=O)c1cccc(NC(=O)Nc2cc(C)nc3ccccc23)c1
inactive: inhibition [2] 14% | inhibition [3] 0% | outcome [5] | outcome [6] | outcome [7] | outcome [8]
active: growth inhibition [1] 90% | growth inhibition [4] 100%

O=C(Nc1cc(Cl)ccc1O)c1cnn2c(C(F)(F)F)cc(-c3cccs3)nc12
active: growth inhibition [1] 74% | growth inhibition [4] 100%
inactive: inhibition [2] 8% | inhibition [3] 1% | outcome [5] | outcome [6] | outcome [7] | outcome [8]

COc1ccc(NC(=O)/C=C/c2ccccc2Cl)cc1OCCN1CCC(NCc2ccccc2)CC1
active: growth inhibition [1] 101% | growth inhibition [4] 106%
inactive: inhibition [2] 28% | inhibition [3] 7% | outcome [5] | outcome [6] | outcome [7] | outcome [8]

COc1ccc2c(-c3ccccc3)noc2c1
active: growth inhibition [4] 98%
inactive: growth inhibition [1] 34% | inhibition [2] -4% | inhibition [3] -2% | outcome [5] | outcome [6] | outcome [7] | outcome [8]

FC(F)(F)c1ccc2nc(-c3ccc(-c4cccc(CNCCN5CCNCC5)c4)cc3)[nH]c2c1
inactive: growth inhibition [1] 2% | inhibition [2] 13% | inhibition [3] -1% | outcome [5] | outcome [6] | outcome [7] | outcome [8]
active: growth inhibition [4] 92%

c1ccc(N2CCN(c3cc(-c4cccnc4)nc(-c4ccncc4)n3)CC2)nc1
active: growth inhibition [4] 99%
inactive: growth inhibition [1] 22% | inhibition [2] 22% | inhibition [3] -2% | outcome [5] | outcome [6] | outcome [7] | outcome [8]

Cc1cccc2[nH]c(-c3cccc(-c4cccc(C(=O)NCc5nccn5C)c4)c3)nc12
inactive: inhibition [2] 22% | inhibition [3] 8% | outcome [5] | outcome [6] | outcome [7] | outcome [8]
active: growth inhibition [1] 50% | growth inhibition [4] 99%

COCCNCc1ccc(-c2cccc(CNC3CCN(Cc4ccccc4)CC3)c2)cc1
active: growth inhibition [1] 101% | growth inhibition [4] 100%
inactive: inhibition [2] 30% | inhibition [3] 0% | outcome [5] | outcome [6] | outcome [7] | outcome [8]

CCCCCCN1CCCN(Cc2cccc(C(=O)Nc3ccc(C(C)(C)C)cc3)c2)CC1
inactive: growth inhibition [1] 23% | inhibition [2] 41% | inhibition [3] 0% | outcome [5] | outcome [6] | outcome [7] | outcome [8]
active: growth inhibition [4] 93%

NCc1ccc(CNCc2ccc(-c3ccc(-c4nc5ccc(C(F)(F)F)cc5[nH]4)s3)cc2)cc1
active: growth inhibition [1] 92% | growth inhibition [4] 95%
inactive: inhibition [2] 34% | inhibition [3] -2% | outcome [5] | outcome [6] | outcome [7] | outcome [8]

CCN(CC)S(=O)(=O)n1ncc2c3c(N)nc(N)nc3ccc21
inactive: growth inhibition [1] 16% | inhibition [3] 3% | outcome [5] | outcome [6] | outcome [7] | outcome [8]
active: inhibition [2] 67% | growth inhibition [4] 93%

COc1cccc(NC(=O)N2CCOC(CCN3CCC4(CCc5ccccc54)CC3)(c3ccc(Cl)c(Cl)c3)C2)c1 (stereo not drawn)
inactive: inhibition [3] 5% | outcome [5] | outcome [6] | outcome [7] | outcome [8]
active: growth inhibition [1] 72% | inhibition [2] 97% | growth inhibition [4] 94%

O=C(/C=C/c1ccc(Cl)c(Cl)c1)NCCCCCN1CCC(NC(=O)Nc2ccc(Oc3ccccc3)cc2)C1 (stereo not drawn)
active: growth inhibition [4] 99%
inactive: growth inhibition [1] 6% | inhibition [2] 35% | inhibition [3] 4% | outcome [5] | outcome [6] | outcome [7] | outcome [8]

O=C(NC1CCC(CCN2Cc3cccc(C(F)(F)F)c3C2)CC1)c1cccc(-c2cccnc2)c1 (stereo not drawn)
active: growth inhibition [1] 67% | growth inhibition [4] 100%
inactive: inhibition [2] 26% | inhibition [3] 2% | outcome [5] | outcome [6] | outcome [7] | outcome [8]

CN(CCc1ccccn1)Cc1ccc(-c2ccc(-c3nc4ccccc4[nH]3)s2)cc1
active: growth inhibition [4] 100%
inactive: growth inhibition [1] 48% | inhibition [2] 29% | inhibition [3] 6% | outcome [5] | outcome [6] | outcome [7] | outcome [8]

Cc1ccc2c(c1)C1(CC(=O)N(CCc3scnc3C)C1=O)C(=O)N2Cc1ccccc1 (stereo not drawn)
inactive: inhibition [2] -5% | inhibition [3] 2% | outcome [5] | outcome [6] | outcome [7] | outcome [8]
active: growth inhibition [1] 73% | growth inhibition [4] 83%

NCC1CCCN1Cc1cccc(-c2ccc(-c3nc4ccc(C(F)(F)F)cc4[nH]3)cc2)c1 (stereo not drawn)
active: growth inhibition [1] 95% | growth inhibition [4] 100%
inactive: inhibition [2] 20% | inhibition [3] 0% | outcome [5] | outcome [6] | outcome [7] | outcome [8]

Cc1ccc(CNC(=O)[C@H](CCCN)Nc2nc(NCC3CCCCC3)ncc2C)cc1
active: growth inhibition [4] 92%
inactive: growth inhibition [1] 5% | inhibition [2] 1% | inhibition [3] 3% | outcome [5] | outcome [6] | outcome [7] | outcome [8]

COc1ccc(CC(=O)NC2CCN(c3ccnc4cc(Cl)ccc34)C2)cc1 (stereo not drawn)
inactive: inhibition [2] -1% | inhibition [3] -8% | outcome [5] | outcome [6] | outcome [7] | outcome [8]
active: growth inhibition [1] 88% | growth inhibition [4] 101%

COc1ccc2nccc([C@@H](O)CN3CCC(NC(=O)CCC(=O)c4cc(C(C)(C)C)ccc4OC)CC3)c2c1
active: growth inhibition [1] 51% | growth inhibition [4] 94%
inactive: inhibition [2] 26% | inhibition [3] -9% | outcome [5] | outcome [6] | outcome [7] | outcome [8]

COc1cc2nccc(Nc3ccc(OCc4ccc(NC(C)=O)cc4)cc3)c2cc1OC
active: growth inhibition [1] 95% | growth inhibition [4] 101%
inactive: inhibition [2] 24% | inhibition [3] 3% | outcome [5] | outcome [6] | outcome [7] | outcome [8]

Cc1nc2ccc3ccc(CNc4ccc(C(=O)N[C@@H](CCC(=O)O)C(=O)O)cc4)cc3c2c(=O)[nH]1
active: growth inhibition [1] 95% | growth inhibition [4] 89%
inactive: inhibition [2] 32% | inhibition [3] 0% | outcome [5] | outcome [6] | outcome [7] | outcome [8]

CN1CCN(c2ccc(-c3cccc(NC(=O)c4cccc(Cl)c4)c3)nn2)CC1
active: growth inhibition [4] 94%
inactive: growth inhibition [1] 37% | inhibition [2] 5% | inhibition [3] -2% | outcome [5] | outcome [6] | outcome [7] | outcome [8]

COc1c(C2CCN(CCCCNC(=O)c3cccc(-c4ccc(C(F)(F)F)cc4)c3)CC2)ccc2c1CCCC2
active: inhibition [2] 50% | growth inhibition [4] 92%
inactive: growth inhibition [1] 45% | inhibition [3] -4% | outcome [5] | outcome [6] | outcome [7] | outcome [8]

NC1CCN(Cc2ccc(-c3ccc(-c4nc5ccccc5[nH]4)cc3)cc2)C1 (stereo not drawn)
inactive: inhibition [2] 34% | inhibition [3] -5% | outcome [5] | outcome [6] | outcome [7] | outcome [8]
active: growth inhibition [1] 100% | growth inhibition [4] 101%

COc1ccc2nc(SC(C)C(=O)c3c[nH]c4ccccc34)[nH]c2c1 (stereo not drawn)
inactive: inhibition [2] -3% | inhibition [3] 0% | outcome [5] | outcome [6] | outcome [7] | outcome [8]
active: growth inhibition [1] 98% | growth inhibition [4] 100%

CCn1c(CN2CCN(Cc3ccccc3)CC2)nc2cc(NC(=O)c3cccs3)ccc21
inactive: inhibition [2] 0% | inhibition [3] 2% | outcome [5] | outcome [6] | outcome [7] | outcome [8]
active: growth inhibition [1] 95% | growth inhibition [4] 97%

Cc1nc(-c2cccc(Nc3nccc(NCC(O)c4cccc(C(F)(F)F)c4)n3)c2)cs1 (stereo not drawn)
active: growth inhibition [1] 99% | growth inhibition [4] 100%
inactive: inhibition [2] 14% | inhibition [3] 0% | outcome [5] | outcome [6] | outcome [7] | outcome [8]
